Laboratory results: the supplement of paper PMC11732987, “Enantioselective OTUD7B fragment discovery through chemoproteomics screening and high-throughput optimisation” (Communications Chemistry, 2025)

Columns and labels:
Experiment in all cases: log2 ratio of Biotin-Ahx-Ub-VS probe labelling (fragment/DMSO); higher = less target engagement (more negative = stronger competition), active = hit call of the paper (q ≤ 0.05, log2 ratio ≤ -1)
Conditions in all cases: compound concentration: 200 uM; treatment time: 3 h
USP19 = biological target: T1, USP19 (UniProt O94966)
T1 sequence (whole entry): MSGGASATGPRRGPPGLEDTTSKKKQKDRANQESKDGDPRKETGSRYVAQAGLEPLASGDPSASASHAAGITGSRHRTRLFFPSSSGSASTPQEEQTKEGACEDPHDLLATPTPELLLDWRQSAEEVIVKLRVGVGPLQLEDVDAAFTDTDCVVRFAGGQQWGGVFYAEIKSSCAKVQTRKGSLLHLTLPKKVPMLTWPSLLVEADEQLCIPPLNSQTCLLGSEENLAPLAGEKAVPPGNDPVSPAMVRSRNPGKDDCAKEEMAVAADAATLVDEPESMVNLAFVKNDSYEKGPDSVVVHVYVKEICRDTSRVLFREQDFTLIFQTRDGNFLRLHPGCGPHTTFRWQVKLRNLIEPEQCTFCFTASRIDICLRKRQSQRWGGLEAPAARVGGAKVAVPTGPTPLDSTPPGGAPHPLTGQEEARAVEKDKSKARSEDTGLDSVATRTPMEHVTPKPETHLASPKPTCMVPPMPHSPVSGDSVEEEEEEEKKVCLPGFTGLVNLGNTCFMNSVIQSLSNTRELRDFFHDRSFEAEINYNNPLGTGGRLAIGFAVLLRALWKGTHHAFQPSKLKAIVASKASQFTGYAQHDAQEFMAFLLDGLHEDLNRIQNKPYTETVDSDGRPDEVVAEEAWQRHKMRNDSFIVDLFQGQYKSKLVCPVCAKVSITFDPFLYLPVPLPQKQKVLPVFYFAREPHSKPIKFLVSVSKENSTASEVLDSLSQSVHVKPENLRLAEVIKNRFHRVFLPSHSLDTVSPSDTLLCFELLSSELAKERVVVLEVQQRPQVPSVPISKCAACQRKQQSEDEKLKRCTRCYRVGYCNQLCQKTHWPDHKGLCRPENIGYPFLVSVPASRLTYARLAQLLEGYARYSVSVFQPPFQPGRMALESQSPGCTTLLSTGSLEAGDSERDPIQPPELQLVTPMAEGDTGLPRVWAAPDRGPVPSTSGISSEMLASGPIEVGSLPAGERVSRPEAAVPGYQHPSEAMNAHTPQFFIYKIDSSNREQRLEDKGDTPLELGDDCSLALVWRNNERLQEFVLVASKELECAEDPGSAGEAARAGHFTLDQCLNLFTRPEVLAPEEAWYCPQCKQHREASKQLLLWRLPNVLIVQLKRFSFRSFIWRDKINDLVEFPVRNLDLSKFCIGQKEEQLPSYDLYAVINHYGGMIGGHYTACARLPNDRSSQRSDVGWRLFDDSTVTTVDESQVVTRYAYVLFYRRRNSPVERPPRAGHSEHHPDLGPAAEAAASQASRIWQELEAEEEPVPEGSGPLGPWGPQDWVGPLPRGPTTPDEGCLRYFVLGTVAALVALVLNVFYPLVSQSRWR
Summary of the method: (§1)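 HEK293T lysate, 495 µg per sample in Tris/CHAPS/IGEPAL buffer with protease inhibitors, was treated in triplicate with fragment at 200 µM or vehicle for 3 h and then with Biotin-Ahx-Ub-VS at 0.5 µM final for 1 h. Labelled DUBs were NeutrAvidin-enriched, digested with LysC and trypsin, and run by diaPASEF LC-MS/MS. Spectronaut label-free quantities were global-median-normalised, and values are average log2 fragment/vehicle ratios by unpaired t-test on proteins with ≥2 unique peptides.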

USP22 = biological target: T2, USP22 (UniProt Q9UPT9)
T2 sequence (whole entry): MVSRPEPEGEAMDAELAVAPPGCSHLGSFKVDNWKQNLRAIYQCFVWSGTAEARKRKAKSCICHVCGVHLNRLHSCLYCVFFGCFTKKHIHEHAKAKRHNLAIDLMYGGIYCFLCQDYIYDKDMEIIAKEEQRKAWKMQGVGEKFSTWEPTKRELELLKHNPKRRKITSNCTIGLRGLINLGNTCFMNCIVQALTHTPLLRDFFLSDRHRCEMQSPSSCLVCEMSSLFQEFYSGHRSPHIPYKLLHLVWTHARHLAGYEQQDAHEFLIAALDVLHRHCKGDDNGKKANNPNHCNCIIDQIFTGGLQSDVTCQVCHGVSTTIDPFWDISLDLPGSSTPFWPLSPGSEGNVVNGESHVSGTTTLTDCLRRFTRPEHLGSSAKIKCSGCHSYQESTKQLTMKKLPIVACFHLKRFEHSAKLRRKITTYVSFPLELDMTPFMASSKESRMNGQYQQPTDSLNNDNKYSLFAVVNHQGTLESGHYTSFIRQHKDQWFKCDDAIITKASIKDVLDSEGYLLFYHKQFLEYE
Summary of the method: as §1

USP24 = USP24 (UniProt Q9UPU5)
Sequence of USP24 (Q9UPU5 whole entry): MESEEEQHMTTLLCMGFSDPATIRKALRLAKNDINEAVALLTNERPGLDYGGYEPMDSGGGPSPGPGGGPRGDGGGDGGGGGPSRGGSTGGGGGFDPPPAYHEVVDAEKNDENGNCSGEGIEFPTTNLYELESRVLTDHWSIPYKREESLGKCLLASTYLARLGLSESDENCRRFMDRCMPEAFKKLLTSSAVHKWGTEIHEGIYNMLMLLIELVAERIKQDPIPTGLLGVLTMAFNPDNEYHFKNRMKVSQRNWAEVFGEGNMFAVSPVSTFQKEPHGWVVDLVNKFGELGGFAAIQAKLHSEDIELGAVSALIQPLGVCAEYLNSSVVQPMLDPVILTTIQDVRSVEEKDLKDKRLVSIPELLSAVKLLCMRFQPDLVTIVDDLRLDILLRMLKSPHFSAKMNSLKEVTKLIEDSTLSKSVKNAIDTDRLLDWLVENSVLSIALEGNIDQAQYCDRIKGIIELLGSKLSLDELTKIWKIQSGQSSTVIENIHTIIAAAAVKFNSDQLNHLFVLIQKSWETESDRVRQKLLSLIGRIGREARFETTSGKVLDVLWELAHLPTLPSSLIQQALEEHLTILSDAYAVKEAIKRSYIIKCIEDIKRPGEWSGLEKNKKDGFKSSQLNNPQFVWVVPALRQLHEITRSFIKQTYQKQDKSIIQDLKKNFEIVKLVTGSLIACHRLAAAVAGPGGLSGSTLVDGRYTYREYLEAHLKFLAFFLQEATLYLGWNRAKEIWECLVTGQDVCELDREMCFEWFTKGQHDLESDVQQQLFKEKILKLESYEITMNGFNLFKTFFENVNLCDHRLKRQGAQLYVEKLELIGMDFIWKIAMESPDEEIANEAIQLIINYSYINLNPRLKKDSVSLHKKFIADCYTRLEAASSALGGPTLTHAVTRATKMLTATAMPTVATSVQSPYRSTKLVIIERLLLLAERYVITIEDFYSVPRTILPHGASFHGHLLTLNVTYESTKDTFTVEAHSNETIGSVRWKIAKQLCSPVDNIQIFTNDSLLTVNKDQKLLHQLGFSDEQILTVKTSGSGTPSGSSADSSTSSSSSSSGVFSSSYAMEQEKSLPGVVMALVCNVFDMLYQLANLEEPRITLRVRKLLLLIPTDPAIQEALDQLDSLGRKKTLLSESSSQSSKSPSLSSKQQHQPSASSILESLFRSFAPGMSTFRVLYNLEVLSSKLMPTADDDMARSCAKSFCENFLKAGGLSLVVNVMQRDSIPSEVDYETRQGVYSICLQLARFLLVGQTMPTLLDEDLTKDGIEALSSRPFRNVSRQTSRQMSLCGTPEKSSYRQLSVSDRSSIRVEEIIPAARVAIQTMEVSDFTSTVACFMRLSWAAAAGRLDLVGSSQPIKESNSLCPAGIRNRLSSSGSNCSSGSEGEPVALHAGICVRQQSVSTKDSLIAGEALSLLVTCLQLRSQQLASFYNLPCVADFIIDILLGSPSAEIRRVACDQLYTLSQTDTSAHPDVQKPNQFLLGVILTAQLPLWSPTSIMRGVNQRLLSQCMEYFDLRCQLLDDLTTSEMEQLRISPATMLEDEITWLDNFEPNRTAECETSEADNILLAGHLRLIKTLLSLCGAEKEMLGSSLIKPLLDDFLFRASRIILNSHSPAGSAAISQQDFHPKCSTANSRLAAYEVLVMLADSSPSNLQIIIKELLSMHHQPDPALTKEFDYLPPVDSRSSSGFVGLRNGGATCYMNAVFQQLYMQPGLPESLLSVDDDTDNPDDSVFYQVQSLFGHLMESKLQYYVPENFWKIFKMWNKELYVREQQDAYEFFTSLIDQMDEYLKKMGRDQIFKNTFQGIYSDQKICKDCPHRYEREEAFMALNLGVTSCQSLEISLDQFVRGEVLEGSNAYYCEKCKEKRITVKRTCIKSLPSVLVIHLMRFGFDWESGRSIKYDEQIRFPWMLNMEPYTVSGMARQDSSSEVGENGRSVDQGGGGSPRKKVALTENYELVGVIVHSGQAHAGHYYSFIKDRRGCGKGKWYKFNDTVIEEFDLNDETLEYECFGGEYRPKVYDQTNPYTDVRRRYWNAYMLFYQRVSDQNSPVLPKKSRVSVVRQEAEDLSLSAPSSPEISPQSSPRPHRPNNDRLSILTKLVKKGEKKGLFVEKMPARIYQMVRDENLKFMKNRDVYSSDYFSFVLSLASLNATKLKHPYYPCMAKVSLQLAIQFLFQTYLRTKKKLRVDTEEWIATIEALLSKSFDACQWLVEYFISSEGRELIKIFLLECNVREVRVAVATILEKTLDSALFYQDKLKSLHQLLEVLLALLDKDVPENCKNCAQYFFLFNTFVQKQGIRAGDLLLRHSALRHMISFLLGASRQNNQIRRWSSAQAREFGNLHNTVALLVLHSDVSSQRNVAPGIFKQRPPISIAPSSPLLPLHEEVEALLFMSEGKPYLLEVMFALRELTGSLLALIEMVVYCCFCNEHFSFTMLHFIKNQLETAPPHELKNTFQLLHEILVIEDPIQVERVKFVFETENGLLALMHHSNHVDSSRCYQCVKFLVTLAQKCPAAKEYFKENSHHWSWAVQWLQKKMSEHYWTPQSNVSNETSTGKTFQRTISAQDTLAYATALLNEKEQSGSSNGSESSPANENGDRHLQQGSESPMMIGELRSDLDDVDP
Summary of the method: as §1

USP25 = biological target: T3, USP25 (UniProt Q9UHP3)
T3 sequence (whole entry): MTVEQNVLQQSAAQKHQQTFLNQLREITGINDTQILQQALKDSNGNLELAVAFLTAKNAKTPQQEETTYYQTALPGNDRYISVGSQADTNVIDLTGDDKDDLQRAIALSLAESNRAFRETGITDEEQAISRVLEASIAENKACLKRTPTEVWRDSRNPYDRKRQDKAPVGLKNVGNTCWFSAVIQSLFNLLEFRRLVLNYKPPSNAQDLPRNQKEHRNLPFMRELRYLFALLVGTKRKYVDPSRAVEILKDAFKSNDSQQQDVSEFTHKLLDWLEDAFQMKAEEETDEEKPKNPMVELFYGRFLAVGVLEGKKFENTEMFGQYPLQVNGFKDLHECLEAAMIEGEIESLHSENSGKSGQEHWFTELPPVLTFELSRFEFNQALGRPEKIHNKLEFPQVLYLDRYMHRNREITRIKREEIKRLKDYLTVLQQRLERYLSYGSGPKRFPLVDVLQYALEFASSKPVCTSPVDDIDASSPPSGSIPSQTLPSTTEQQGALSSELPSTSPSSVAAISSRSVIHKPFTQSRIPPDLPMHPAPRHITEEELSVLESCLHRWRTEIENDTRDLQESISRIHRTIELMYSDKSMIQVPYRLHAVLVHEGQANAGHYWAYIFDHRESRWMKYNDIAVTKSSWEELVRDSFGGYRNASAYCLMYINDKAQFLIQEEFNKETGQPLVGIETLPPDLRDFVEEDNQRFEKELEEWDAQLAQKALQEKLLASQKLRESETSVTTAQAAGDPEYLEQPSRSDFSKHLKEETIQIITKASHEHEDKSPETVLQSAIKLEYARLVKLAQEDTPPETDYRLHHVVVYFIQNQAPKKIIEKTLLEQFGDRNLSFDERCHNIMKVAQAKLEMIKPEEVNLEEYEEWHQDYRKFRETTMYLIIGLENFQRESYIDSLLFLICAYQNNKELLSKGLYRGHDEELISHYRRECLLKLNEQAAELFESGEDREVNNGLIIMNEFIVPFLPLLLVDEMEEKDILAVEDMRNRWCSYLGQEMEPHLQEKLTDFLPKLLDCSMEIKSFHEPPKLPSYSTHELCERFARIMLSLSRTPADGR
Summary of the method: as §1

USP28 = biological target: T4, USP28 (UniProt Q96RU2)
T4 sequence (whole entry): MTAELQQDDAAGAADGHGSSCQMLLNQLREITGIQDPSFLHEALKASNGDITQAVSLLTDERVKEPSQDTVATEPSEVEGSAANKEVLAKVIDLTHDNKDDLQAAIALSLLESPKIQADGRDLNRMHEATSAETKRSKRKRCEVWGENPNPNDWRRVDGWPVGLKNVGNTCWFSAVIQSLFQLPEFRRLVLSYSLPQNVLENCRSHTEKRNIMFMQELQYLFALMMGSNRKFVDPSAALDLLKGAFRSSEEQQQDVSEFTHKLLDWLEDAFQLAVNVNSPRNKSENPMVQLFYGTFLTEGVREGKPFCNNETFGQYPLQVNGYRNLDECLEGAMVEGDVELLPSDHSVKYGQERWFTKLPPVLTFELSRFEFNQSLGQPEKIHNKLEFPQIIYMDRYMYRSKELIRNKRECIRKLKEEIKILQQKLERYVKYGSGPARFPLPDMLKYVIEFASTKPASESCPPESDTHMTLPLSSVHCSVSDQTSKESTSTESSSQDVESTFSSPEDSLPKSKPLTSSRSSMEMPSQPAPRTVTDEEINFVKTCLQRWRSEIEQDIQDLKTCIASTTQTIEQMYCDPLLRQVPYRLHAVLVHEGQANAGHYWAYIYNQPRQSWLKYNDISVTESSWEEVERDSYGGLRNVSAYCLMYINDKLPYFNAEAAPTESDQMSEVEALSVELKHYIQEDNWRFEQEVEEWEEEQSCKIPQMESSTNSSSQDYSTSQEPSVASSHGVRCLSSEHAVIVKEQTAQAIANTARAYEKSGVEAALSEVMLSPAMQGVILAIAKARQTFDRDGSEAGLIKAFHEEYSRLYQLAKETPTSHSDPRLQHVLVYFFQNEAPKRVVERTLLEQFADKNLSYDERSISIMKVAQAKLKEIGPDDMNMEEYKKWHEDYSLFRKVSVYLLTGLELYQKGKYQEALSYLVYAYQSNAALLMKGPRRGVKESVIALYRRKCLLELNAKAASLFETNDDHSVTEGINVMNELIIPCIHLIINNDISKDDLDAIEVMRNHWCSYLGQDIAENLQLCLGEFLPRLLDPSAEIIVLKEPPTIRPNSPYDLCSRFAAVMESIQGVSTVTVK
Summary of the method: as §1

Measured: log2 ratio of Biotin-Ahx-Ub-VS probe labelling

CCCn1nccc1NC(=O)CCl
inactive: USP19 -0.237 | USP22 0.165 | USP24 -0.693 | USP25 -0.184 | USP28 -0.445
